# Hits are enriched below; roughly 2.6% of the tested compounds scored in any of these assays.
# Gli-Sufu block = Gli-Sufu pathway antagonism; Sufu-KO-LIGHT fibroblasts, Gli luciferase reporter luminescence; inhibition, % at 5 µM; 0.74% of 340,000 active; AID 588413;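 active = inhibition above about 55%, limit read from the data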;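 note: 0% = DMSO-treated cells and 100% = wells with medium but no cells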
# Cardio protect = myocardial damage modulation in H9c2 cells. H9c2 cardiomyocytes, H2O2 injury protection, ATPLite, 2 h. protection from H2O2 cell death, % at 20 µM. 0.63% of 360,000 active. AID 588492;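 active = compounds giving at least 50% protection of heart cells from peroxide-induced death in the single-dose screen, raw or plate-pattern-corrected value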;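 note: 0% = DMSO wells with peroxide and 100% = DMSO wells without peroxide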
# Jurkat NFkB inh = lowers PMA/ionomycin-induced NF-kB signal in Jurkat cells | inhibition, % at 4 µM | AID 435003 | 0.53% of 330,000 active | PMA/ionomycin-induced NF-kB luciferase reporter, luminescence; in the data active = inhibition above about 50%
# 697 NFkB inh = lowers PMA/ionomycin-induced NF-kB signal in 697 B cells; 697 B-cell NF-kB luciferase reporter, 16 h; inhibition, % at 4 µM; 0.33% of 330,000 active; AID 435022; in the data active = inhibition above about 35%
# COUP-TFII inh = NR2F2 (human) inhibition, primary screen | AID 686940 | inhibition, % at 8.6 µM | 0.7% of 370,000 active | HEK293T NGFI-A luciferase reporter, luminescence;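 active = inhibition above a per-plate cutoff, mean inhibition of test wells between control levels plus 3 SD, cut at about 38% in these data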;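 note: cells cotransfected with COUP-TFII expression vector driving the NGFI-A reporter; 0% = median of COUP-TF2 test wells and 100% = reporter-only cells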
# Target sequence (P24468 whole entry, looked up): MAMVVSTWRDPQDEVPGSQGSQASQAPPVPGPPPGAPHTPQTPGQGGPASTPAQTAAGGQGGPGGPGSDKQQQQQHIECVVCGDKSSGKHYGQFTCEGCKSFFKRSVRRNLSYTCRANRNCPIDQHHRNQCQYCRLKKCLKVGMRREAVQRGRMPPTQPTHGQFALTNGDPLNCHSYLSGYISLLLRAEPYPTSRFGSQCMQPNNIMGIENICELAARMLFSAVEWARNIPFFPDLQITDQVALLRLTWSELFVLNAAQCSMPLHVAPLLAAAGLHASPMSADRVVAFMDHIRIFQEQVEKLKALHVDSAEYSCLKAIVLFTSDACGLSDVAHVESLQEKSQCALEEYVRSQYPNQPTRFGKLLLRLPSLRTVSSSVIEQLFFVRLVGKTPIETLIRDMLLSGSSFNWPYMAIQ
# H9c2 TAG inh = reduces triacylglycerol accumulation in H9c2 cells | inhibition, % at 12.5 µM | Nile Red lipid (TAG) fluorescence; cells loaded with 200 µM oleic acid | 0.66% of 230,000 active;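 active = pattern-corrected inhibition of lipid staining of at least 50% with the nuclear-stain viability signal not falling by more than 50%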;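 note: 0% = DMSO wells and 100% = triacsin C control wells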
# 697 NFkB conf = inhibitors of the PMA/ionomycin-induced NF-kB reporter in 697 B cells, retest | shares compounds with 697 NFkB inh | 697 B-cell NF-kB luciferase, 16 h | inhibition, % at 4 µM | 35% of 2,000 active | AID 449746; in the data active = inhibition mostly above about 28%, no sharp cut-off; inactive = mostly below about 22%
# Gli antag conf = Gli-SUFU antagonism confirmation, single concentration; 40% of 2,500 active; Sufu-KO-LIGHT cells, Gli luciferase reporter, luminescence; shares compounds with Gli-Sufu block; AID 602428; inhibition, % at 5 µM;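 active = mean inhibition at 5 µM reaching about 45%, limit read from the data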;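 note: plate controls were DMSO-treated cells for no effect and wells lacking cells for full effect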
# Gli cytotox = cytotoxicity counter-screen for Gli-SUFU antagonists | 32% of 2,500 active | AID 651994 | cytotoxicity, % at 5 µM | shares compounds with Gli-Sufu block | Sufu-KO-LIGHT cells cytotoxicity, ATP luminescence;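 active = mean cytotoxicity at 5 µM above about 25%, limit read from the data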;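 note: cells exposed to compound overnight for roughly 16 to 18 hours; plate controls were DMSO wells with cells for no effect and medium without cells for full effect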
# Wnt3a counter = inhibits Wnt3a reporter, counter-screen for Gli-SUFU antagonists | 20% of 2,500 active | Wnt-LIGHT cells, Wnt3a-driven luciferase reporter, luminescence | shares compounds with Gli-Sufu block | AID 651995 | inhibition, % at 6.25 µM;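 active = mean inhibition above about 25%, limit read from the data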
# Gal4-VP16 ctr = VP16 inhibition counter-screen for COUP-TFII. AID 687007. inhibition, % at 8.5 µM. HEK293 Gal4-VP16 luciferase reporter, luminescence. 25% of 2,500 active. shares compounds with COUP-TFII inh; in the data active = inhibition above about 13%
# COUP-TFII conf = confirmation of human COUP-TFII (NR2F2) inhibitors. shares compounds with COUP-TFII inh. HEK293 NGFI-A luciferase reporter, luminescence. inhibition, % at 8.5 µM. 45% of 2,500 active. AID 687008;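 active = mean inhibition over three repeats above a set limit taken from the earlier primary screen, cut at about 38% in these data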;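 note: 100% = cells given the luciferase reporter alone without the COUP-TF2 vector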
# Active calls of the source: *; x = no result shown.
SMILES,Gli-Sufu block,Cardio protect,Jurkat NFkB inh,697 NFkB inh,COUP-TFII inh,H9c2 TAG inh,Gli antag conf,Gli cytotox,Wnt3a counter,others
O=C(CF)NC(NC(=S)Nc1ccccc1O)C(Cl)(Cl)Cl (configuration not stated),87*,-16,-10,10,-5,0,17,20,-17,
Cc1ccccc1-[n+]1c(-c2ccccc2)cc(-c2ccccc2)cc1-c1ccccc1,77*,-11,16,-11,68*,16,x,x,x,Gal4-VP16 ctr=22*;COUP-TFII conf=77*
COC1/C=C/C=C(\C)Cc2cc(O)c(Cl)c(c2)N(C)C(=O)CC(OC(=O)C(C)C)C2(C)OC2C(C)C2CC1(O)NC(=O)O2 (configuration not stated),54,7,x,x,-47,44,61*,58*,-5,
COc1ccc(OC)c(NP(=O)(Oc2ccccc2)Oc2ccccc2)c1,33,8,x,x,-6,x,x,x,x,
Oc1ccccc1-[n+]1c(-c2ccccc2)cc(-c2ccccc2)cc1-c1ccccc1,24,-26,20,-15,7,0,x,x,x,
CCC1CN2CCc3cc(OC)c(OC)cc3C2CC1CC1NCCc2c1[nH]c1ccc(O)cc21 (configuration not stated),87*,7,x,x,91*,123,x,x,x,Gal4-VP16 ctr=24*;COUP-TFII conf=90*
C[C@H](NC(=O)OCc1ccccc1)C(=O)NC(Cc1ccccc1)P(=O)(Oc1ccccc1)Oc1ccccc1 (some centres not stated),x,x,x,x,-4,x,x,x,x,
COc1cc(C2c3cc4c(c(O)c3CC3COC(=O)C32)OCO4)cc(OC)c1OC (configuration not stated),62*,17,x,x,-71,38,57*,64*,-16,
C=C1C(=O)O[C@H]2[C@H]1[C@H](OC(=O)CC(=O)O[C@@H]1C[C@@H](C)[C@@H]3C=CC(=O)[C@@]3(C)[C@H]3OC(=O)C(=C)[C@H]13)C[C@@H](C)[C@H]1C=CC(=O)[C@]12C,52,-18,19,-76,21,14,45,35*,-4,
C=C1[C@@H](C)[C@H]2[C@H](Cc3ccccc3)NC(=O)[C@]23OC(=O)/C=C/[C@H](O)CCC[C@@H](C)C/C=C/[C@H]3[C@@H]1O,57*,79*,19,12,-5,96,36,46*,58*,
CC(C)C[C@H]1COc2cc(N3CCN(C)CC3)ccc2S(=O)(=O)N1,x,x,x,x,-1,x,x,x,x,
CCOC(=O)C1(CCc2ccccc2)CCN(Cc2csc(C(C)=O)c2)CC1,53,-14,27,-45,20,x,22,2,-46,
O=C(O)CCl,x,x,x,x,13,x,x,x,x,
COc1ccc(OC(=O)N(C)C[C@H]2OCc3cnnn3CCCC(=O)N([C@@H](C)CO)C[C@@H]2C)cc1,x,x,x,x,-5,x,x,x,x,
COC(=O)C1=C(c2ccc(-c3ccccc3)c(F)c2)C[C@@H]2CC[C@H]1N2C(=O)N1CCCC1,26,-22,22,46*,67*,-58,x,x,x,697 NFkB conf=62*;Gal4-VP16 ctr=-5;COUP-TFII conf=47*
Cc1ccc(C2(O)CN3CCC2CC3)cc1 (configuration not stated),-5,-4,-9,-3,0,x,x,x,x,
CN(C)c1cccc2c(C#N)ccc(N(C)C)c12,-6,0,16,39*,22,x,x,x,x,697 NFkB conf=-13
CCN1/C(=C/C=C/C2=[N+](CC)c3ccccc3C2(C)C)C(C)(C)c2ccccc21,x,-35,x,x,92*,-360,x,x,x,Gal4-VP16 ctr=42*;COUP-TFII conf=90*
Cn1c(O)c(/C=C/C=Nc2ccccc2)c(=O)n(C)c1=O,-2,23,6,2,-4,x,x,x,x,
COC(=O)N1Cc2ccccc2-n2nncc2C1,x,11,x,x,-3,7,x,x,x,
CN1c2ccc(Br)cc2[C@@H]2NCC[C@@H]2[C@@H]1CO,x,x,x,x,6,x,x,x,x,
O=P(OCCCl)(OCCCl)OCCCl,x,x,x,x,6,x,x,x,x,
Cn1c(=O)n(CC(=O)N2CCC3(CC2)OCCO3)c(=O)c2ccccc21,-3,12,-11,0,1,2,x,x,x,
NC1CC2CCCCC2CC1(O)c1ccccc1 (configuration not stated),x,-7,x,x,14,17,x,x,x,
Clc1cc(Cl)cc(CN2Cc3ccccc3-n3nncc3C2)c1,x,x,x,x,-11,x,x,x,x,
SMILES,Gli-Sufu block,Cardio protect,Jurkat NFkB inh,697 NFkB inh,COUP-TFII inh,H9c2 TAG inh,Gli antag conf,Gli cytotox,Wnt3a counter,others
CCCCCN1C(=O)c2cc(OC)ccc2[C@@]2(C(=O)OCC)Cc3cc(OC)ccc3[C@@H]12,x,x,x,x,11,x,x,x,x,
CC(C)CCP(=O)(O)O,x,x,x,x,-1,x,x,x,x,
O=C(Nc1ccc(OC(=O)N2CCCCC2)cc1)N1CCOCC1,16,-8,3,58*,78*,2,x,x,x,697 NFkB conf=0;Gal4-VP16 ctr=29*;COUP-TFII conf=19
O=C1NC(=S)NC(=O)C1Cc1ccccc1O,5,3,x,x,-6,8,x,x,x,
CCC(C)(O)C(=O)OC1C(=O)OC2CC3C(C)=CC(O)C(O)C3(C)C3C4(O)OCC23C1C(C)C4O (configuration not stated),x,-6,x,x,75*,x,x,x,x,Gal4-VP16 ctr=10;COUP-TFII conf=62*
C[N+]1=C(/C=C/Nc2ccccc2)C(C)(C)c2ccccc21,63*,-14,1,-10,12,x,66*,26*,12,
COc1ccc(CC2C(=O)NC(C)C(=O)N(C)C3C(=O)N(C)C(Cc4ccc(O)c(c4)Oc4ccc(cc4)C3O)C(=O)NC(C)C(=O)NC(C)C(=O)N2C)cc1 (configuration not stated),93*,-1,x,x,89*,123,96*,87*,105*,Gal4-VP16 ctr=27*;COUP-TFII conf=91*
COc1cc2c(c3oc4cccc(O)c4c(=O)c13)[C@@H]1C=CO[C@@H]1O2,x,x,x,x,-24,x,x,x,x,
C#CCNc1ccncc1S(=O)(=O)NC(=O)NC(C)C,57*,1,-22,-3,2,11,11,-6,5,
CCn1c(=O)cc(SCC(=O)N2CCC3(CC2)OCCO3)c2ccccc21,34,4,13,62*,-88,x,x,x,x,697 NFkB conf=40*
CCCC(=O)N1c2ccc(Cl)cc2C(c2ccccc2)=NCC1C(=O)NC(C)(C)C (configuration not stated),x,x,x,x,4,x,x,x,x,

# Source: PubChem BioAssay (several laboratories)
